According to PubChem BioAssay (Tox21):
Inconclusive results are not listed. Where a call stands in place of a potency, no number is given. Calls of active or inactive are those of the source. Unless noted, calls come from the whole dose curve; as a rule, active = well fitted curve in the direction sought with a large enough effect in the repeat runs; inconclusive = weak or mixed curves; inactive = no such curve, though single readings can be large; an effect the other way counts as inactive or inconclusive.

Legend:
[1] = qHTS assay to identify small molecule antagonists of the glucocorticoid receptor (GR) signaling pathway - cell viability counter screen (AID 720693); note: nearly all actives have a fitted effect of over 55% in size
[2] = qHTS assay for identifying genotoxic compounds that show differential cytotoxicity against isogenic chicken DT40 cell lines with known DNA damage response pathways - wild type cell line (AID 743012); note: nearly all actives have a fitted effect of over 60% in size; note: potency is the fitted concentration of half-maximal effect
Outline: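 Quantitative HTS on parental DT40 cells: 40 h compound treatment at 37 C/5% CO2, with viability then determined by CellTiter-Glo luminescence. Values serve as the DNA repair-proficient reference for differential cytotoxicity.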

[3] = qHTS assay for identifying genotoxic compounds that show differential cytotoxicity against isogenic chicken DT40 cell lines with known DNA damage response pathways - Rev3 mutant cell line (AID 743014); note: nearly all actives have a fitted effect of over 55% in size; note: potency is the fitted concentration of half-maximal effect
[4] = qHTS assay for identifying genotoxic compounds that show differential cytotoxicity against isogenic chicken DT40 cell lines with known DNA damage response pathways - Rad54/Ku70 mutant cell line (AID 743015); note: nearly all actives have a fitted effect of over 60% in size; note: potency is the fitted concentration of half-maximal effect
[5] = qHTS assay to identify small molecule antagonists of the androgen receptor (AR) signaling pathway - cell viability counter screen (AID 743033; note: nearly all actives have a fitted effect of over 45% in size)
[6] = molecular target: Androgen receptor (Homo sapiens) (UniProt P10275); assay: qHTS assay to identify small molecule antagonists of the androgen receptor (AR) signaling pathway (AID 743035; active = well fitted inhibition curve with a large enough effect in the signal ratio in the repeat runs, not every such curve was filed as active; the % refers to the signal ratio; note: potency is the fitted concentration of half-maximal effect)
Chain of Androgen receptor (Homo sapiens) (P10275 whole entry, looked up): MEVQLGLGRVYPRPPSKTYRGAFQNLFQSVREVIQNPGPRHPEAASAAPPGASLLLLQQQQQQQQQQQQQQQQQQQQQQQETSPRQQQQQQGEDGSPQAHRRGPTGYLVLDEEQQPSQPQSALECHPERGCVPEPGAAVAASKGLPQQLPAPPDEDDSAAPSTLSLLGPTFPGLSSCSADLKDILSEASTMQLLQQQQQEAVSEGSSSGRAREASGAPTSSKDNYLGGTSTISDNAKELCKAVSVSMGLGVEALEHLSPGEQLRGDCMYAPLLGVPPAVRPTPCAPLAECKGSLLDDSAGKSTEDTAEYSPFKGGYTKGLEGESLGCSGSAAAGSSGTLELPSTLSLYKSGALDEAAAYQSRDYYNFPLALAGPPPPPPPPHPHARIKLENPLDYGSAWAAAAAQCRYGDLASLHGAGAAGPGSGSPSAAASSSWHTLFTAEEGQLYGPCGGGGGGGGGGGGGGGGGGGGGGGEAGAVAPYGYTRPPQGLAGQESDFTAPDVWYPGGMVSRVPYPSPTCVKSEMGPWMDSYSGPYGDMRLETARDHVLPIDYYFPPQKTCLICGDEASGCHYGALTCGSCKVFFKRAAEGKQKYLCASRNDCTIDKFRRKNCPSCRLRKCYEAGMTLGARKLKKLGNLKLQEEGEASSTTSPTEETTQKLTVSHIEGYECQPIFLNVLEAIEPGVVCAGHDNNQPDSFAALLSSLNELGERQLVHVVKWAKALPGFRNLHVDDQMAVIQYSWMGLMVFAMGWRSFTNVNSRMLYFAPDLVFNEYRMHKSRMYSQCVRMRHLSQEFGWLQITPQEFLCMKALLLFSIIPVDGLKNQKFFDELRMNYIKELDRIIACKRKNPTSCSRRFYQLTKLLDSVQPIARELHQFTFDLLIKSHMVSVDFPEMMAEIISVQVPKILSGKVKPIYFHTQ
Outline: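 Cell line: GeneBLAzer AR-UAS-bla GripTite (HEK293). Stimulus: R1881 added after compound. Exposure: 16 h, 37C, 5% CO2. Readout: LiveBLAzer B/G FRET fluorescence after 2 h at room temperature.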

[7] = molecular target: Androgen receptor (Homo sapiens) (UniProt P10275); assay: qHTS assay to identify small molecule agonists of the androgen receptor (AR) signaling pathway (AID 743036; active = well fitted activation curve with a large enough effect in the signal ratio in the repeat runs, with a control signal flat, not every such curve was filed as active; the % refers to the signal ratio)
Outline: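 Following a 4 h settling period, AR-UAS-bla HEK293 cells were dosed with compounds for 16 h at 37C. A 2 h room-temperature incubation with LiveBLAzer B/G FRET substrate preceded the fluorescence measurement.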

[8] = molecular target: Androgen receptor (Homo sapiens) (UniProt P10275); assay: qHTS assay to identify small molecule agonists of the androgen receptor (AR) signaling pathway using the MDA cell line (AID 743040; note: nearly all actives have a fitted effect of over 20% in size)
Outline: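 Human breast carcinoma MDA-kb2 reporter cells (MMTV-luc, AR/GR elements) were treated for 16 h at 37C in 0% CO2 following a 5 h settling period. Signal was quantified by ONE-Glo luminescence.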

[9] = qHTS assay to identify small molecule antagonists of the androgen receptor (AR) signaling pathway using the MDA cell line - cell viability counter screen (AID 743041; note: nearly all actives have a fitted effect of over 45% in size; note: potency is the fitted concentration of half-maximal effect)
Outline: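 Same-well cytotoxicity was assessed by CellTiter-Fluor in MDA-kb2 AR-luc cells after 16 h of compound treatment under R1881 agonism.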

[10] = molecular target: Androgen receptor (Homo sapiens) (UniProt P10275); assay: qHTS assay to identify small molecule antagonists of the androgen receptor (AR) signaling pathway using the MDA cell line (AID 743042; note: nearly all actives have a fitted effect of over 55% in size)
Outline: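 MDA-kb2 breast carcinoma cells carrying MMTV-luciferase (AR/GR responsive) were co-treated with compounds and the agonist R1881 for 16 h at 37C. Inhibition read as ONE-Glo luminescence; CellTiter-Fluor fluorescence measured in parallel for cytotoxicity.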

[11] = qHTS assay to identify small molecule antagonists of the thyroid receptor (TR) signaling pathway - cell viability counter screen (AID 743064); note: nearly all actives have a fitted effect of over 50% in size; note: potency is the fitted concentration of half-maximal effect
Outline: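 CellTiter-Fluor readout, 30 min at 37 °C/5% CO2, following 23.5 h incubation of GH3.TRE-Luc cells with test compound and 1 nM T3 (final).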

[12] = qHTS assay to identify small molecule antagonists of the thyroid receptor (TR) signaling pathway (AID 743065); note: nearly all actives have a fitted effect of over 55% in size; note: potency is the fitted concentration of half-maximal effect
Outline: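 GH3.TRE-Luc rat pituitary cells (two TREs driving luciferase) were dosed with compound, then stimulated with 1 nM T3 (final) for 23.5 h at 37 C. ONE-Glo luminescence was the read-out, with CellTiter-Fluor fluorescence as the cytotoxicity counter-screen.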

[13] = tested on: thyroid hormone receptor (rat, GH3 cells); assay: qHTS assay to identify small molecule agonists of the thyroid receptor (TR) signaling pathway (AID 743066; calls by dose curve)
[14] = molecular target: Estrogen receptor (Homo sapiens) (UniProt P03372); assay: qHTS assay to identify small molecule antagonists of the estrogen receptor alpha (ER-alpha) signaling pathway (AID 743069; active = well fitted curve in the direction sought with a large enough effect in the signal ratio in the repeat runs, not every such curve was filed as active; the % refers to the signal ratio)
Chain of Estrogen receptor (Homo sapiens) (P03372 whole entry, looked up): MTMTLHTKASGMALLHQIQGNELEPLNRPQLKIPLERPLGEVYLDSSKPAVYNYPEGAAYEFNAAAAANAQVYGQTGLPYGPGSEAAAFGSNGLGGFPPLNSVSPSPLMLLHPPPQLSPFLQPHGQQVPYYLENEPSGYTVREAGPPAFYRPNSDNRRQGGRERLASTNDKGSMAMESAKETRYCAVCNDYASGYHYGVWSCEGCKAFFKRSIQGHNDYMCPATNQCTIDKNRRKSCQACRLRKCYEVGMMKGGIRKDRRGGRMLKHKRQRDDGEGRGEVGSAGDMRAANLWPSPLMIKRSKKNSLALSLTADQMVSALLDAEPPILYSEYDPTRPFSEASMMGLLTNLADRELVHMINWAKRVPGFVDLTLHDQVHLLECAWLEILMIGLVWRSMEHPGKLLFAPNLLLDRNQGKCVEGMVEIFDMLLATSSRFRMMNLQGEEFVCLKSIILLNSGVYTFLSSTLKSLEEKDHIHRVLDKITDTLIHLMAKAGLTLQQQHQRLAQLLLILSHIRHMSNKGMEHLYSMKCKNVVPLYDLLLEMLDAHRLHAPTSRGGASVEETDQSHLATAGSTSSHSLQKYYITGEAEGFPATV
Outline: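 Reporter cells (ER-alpha-bla, HEK293 background) are conditioned overnight in stripped-serum medium (2% charcoal-stripped FBS). Compound and 17beta-estradiol exposure runs 18 hr at 37C, 5% CO2.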

[15] = qHTS assay to identify small molecule antagonists of the estrogen receptor alpha (ER-alpha) signaling pathway - cell viability counter screen (AID 743074; calls by dose curve;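 note: HEK293 cells carrying ER-alpha-UAS-bla reporter stimulated with 17beta-estradiol; nearly all actives have a fitted effect of over 45% in size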)
[16] = molecular target: Estrogen receptor (Homo sapiens) (UniProt P03372); assay: qHTS assay to identify small molecule agonists of the estrogen receptor alpha (ER-alpha) signaling pathway (AID 743075; calls by dose curve;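 note: HEK293 GripTite cells with ER-alpha and UAS-driven beta-lactamase reporter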)
[17] = molecular target: Estrogen receptor (Homo sapiens) (UniProt P03372); assay: qHTS assay to identify small molecule agonists of the estrogen receptor alpha (ER-alpha) signaling pathway using the BG1 cell line (AID 743079); note: nearly all actives have a fitted effect of over 20% in size; note: potency is the fitted concentration of half-maximal effect
[18] = qHTS assay to identify small molecule antagonists of the estrogen receptor alpha (ER-alpha) signaling pathway using the BG1 cell line (AID 743080; calls by dose curve;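 note: BG1 cells stimulated with 17beta-estradiol alongside compound; series mostly up to about 70 µM; nearly all actives have a fitted effect of over 25% in size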)
Outline: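 BG1Luc4E2, endogenous ER-alpha, 4xERE-luc; 5 d charcoal-stripped FBS, phenol red free; 24 h plating; cpd + 17beta-estradiol 21.5 h, 37 C/5% CO2; CellTiter-Fluor viability 30 min, then ONE-Glo luciferase 30 min RT.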

[19] = qHTS assay to identify small molecule antagonists of the estrogen receptor alpha (ER-alpha) signaling pathway using the BG1 cell line - cell viability counter screen (AID 743081);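 note: compound given together with 17beta-estradiol as the ER stimulus; series mostly up to about 70 µM; nearly all actives have a fitted effect of over 45% in size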
Aromatase (Homo sapiens) = Aromatase (Homo sapiens) (UniProt P11511); assay: qHTS assay to identify aromatase inhibitors (AID 743083); note: nearly all actives have a fitted effect of over 55% in size; note: potency is the fitted concentration of half-maximal effect
Chain of Aromatase (Homo sapiens) (P11511 whole entry, looked up): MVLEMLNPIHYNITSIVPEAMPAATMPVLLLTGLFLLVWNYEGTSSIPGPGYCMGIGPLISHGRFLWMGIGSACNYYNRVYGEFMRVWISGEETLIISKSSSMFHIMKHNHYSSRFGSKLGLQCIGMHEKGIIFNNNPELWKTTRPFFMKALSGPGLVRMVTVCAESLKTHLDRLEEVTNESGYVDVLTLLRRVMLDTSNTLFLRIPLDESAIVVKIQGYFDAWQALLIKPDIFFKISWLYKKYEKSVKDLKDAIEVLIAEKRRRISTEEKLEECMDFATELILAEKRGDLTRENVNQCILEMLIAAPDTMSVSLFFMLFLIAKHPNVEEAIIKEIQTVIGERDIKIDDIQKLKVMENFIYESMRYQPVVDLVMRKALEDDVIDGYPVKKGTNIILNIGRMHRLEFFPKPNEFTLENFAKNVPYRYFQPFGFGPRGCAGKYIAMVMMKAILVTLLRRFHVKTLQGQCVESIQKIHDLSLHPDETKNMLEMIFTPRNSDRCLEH

Structure (SMILES)	outcome [1]	Potency [2]	Potency [3]	Potency [4]	outcome [5]	Potency [6]	outcome [7]	Potency [8]	Potency [9]	outcome [10]	Potency [11]	Potency [12]	outcome [13]	Potency [14]	Potency [15]	outcome [16]	Potency [17]	outcome [18]	Potency [19]	Potency (Aromatase (Homo sapiens))
COC(=O)C(C)O (configuration not stated)	inactive	inactive	inactive	inactive	inactive	inactive	inactive	inactive	inactive	inactive	inactive	inactive	inactive	inactive	inactive	inactive	inactive	inactive	inactive	inactive
Cc1ccsc1C(=CCCN1CCC[C@@H](C(=O)O)C1)c1sccc1C	inactive	inactive	inactive	inactive	inactive	inactive	inactive	inactive	inactive	inactive	inactive	inactive	inactive	inactive	inactive	inactive	21.1 µM (active)	inactive	inactive	inactive
O=C1CCCc2ccccc21	inactive	inactive	inactive	inactive	inactive				inactive		inactive	inactive	inactive	inactive	inactive	inactive	inactive	inactive	inactive	inactive
CCCCCCCCCC#N	inactive	inactive	inactive	inactive	inactive				inactive		inactive	inactive	inactive	inactive	inactive	inactive	inactive	inactive	inactive	inactive
CCN(CC)C(=O)N(CC)CC	inactive	inactive		inactive	inactive				inactive		inactive	inactive	inactive		inactive				inactive	inactive
CO[C@@]1(NC(=O)CSCC#N)C(=O)N2C(C(=O)O)=C(CSc3nnnn3C)CS[C@@H]21	inactive	inactive	inactive	inactive	inactive				inactive			inactive	inactive	inactive	inactive	inactive	inactive	inactive	inactive	inactive
CCCCC(=O)O[C@]1(C(=O)CO)[C@H](C)C[C@H]2[C@@H]3CCC4=CC(=O)C=C[C@]4(C)[C@@]3(F)[C@@H](O)C[C@@]21C	inactive	26.6 µM (active)							inactive		inactive		inactive		inactive	inactive	inactive		inactive	inactive
CCOC(=O)C(Br)c1ccccc1 (configuration not stated)	inactive	inactive		inactive	inactive				inactive		inactive		inactive	inactive	inactive	inactive	inactive	inactive	inactive	inactive
CNCCC(Oc1ccccc1OC)c1ccccc1 (configuration not stated)	inactive	26.6 µM (active)	inactive	inactive	inactive				inactive				inactive	inactive	inactive	inactive	inactive	inactive	inactive	inactive
CCCCCCCCOC(=O)CCCCCCCCC(=O)OCCCCCCCC	inactive	68.6 µM (active)	17.2 µM (active)		inactive				inactive		inactive	inactive	inactive	inactive	inactive	inactive	inactive	inactive	inactive	inactive
CCCCNC(=S)NCCCC	inactive	48.6 µM (active)	34.4 µM (active)	24.3 µM (active)					inactive		inactive	inactive	inactive	inactive	inactive	inactive	inactive	inactive	inactive	inactive
CCCCCOc1ccc(C2SC(=O)NC2=O)cc1OCC (configuration not stated)	inactive	inactive		inactive	inactive		inactive	inactive	inactive	inactive	inactive			inactive	inactive	inactive	inactive	inactive	inactive	
c1ccc(CN(CC2=NCCN2)c2ccccc2)cc1	inactive	29.8 µM (active)			inactive				inactive		26.6 µM (active)		inactive		inactive	inactive	inactive	inactive	inactive	inactive
O=C1Nc2ccc([N+](=O)[O-])cc2C1=O	inactive	inactive		inactive	inactive						inactive	inactive	inactive		inactive					
OCc1ccccc1O	inactive	inactive	inactive	inactive					inactive		inactive	inactive	inactive		inactive				inactive	inactive
Cc1c(C(=O)NCCO)[n+](=O)c2ccccc2n1[O-]	inactive	inactive			inactive	inactive	inactive	inactive	inactive	inactive	inactive	inactive	inactive		inactive				inactive	inactive
CC(C)NC[C@@H](O)COc1cccc2ccccc12	inactive	26.6 µM (active)							inactive				inactive		inactive				inactive	inactive
Nc1ccc(Oc2ccc(N)c(N)c2)cc1	inactive	15.4 µM (active)	7.7 µM (active)	13.7 µM (active)	inactive								inactive		inactive	inactive			inactive	
CC(C)=CCCC(C)CCOC=O (configuration not stated)	inactive	48.6 µM (active)	27.3 µM (active)	27.3 µM (active)	inactive				inactive		inactive				inactive				inactive	
CC(C)CC(=O)OCc1ccccc1	inactive	inactive			inactive				inactive		inactive	inactive	inactive	inactive	inactive	inactive	inactive	inactive	inactive	inactive

Structure (SMILES)	outcome [1]	Potency [2]	Potency [3]	Potency [4]	outcome [5]	Potency [6]	outcome [7]	Potency [8]	Potency [9]	outcome [10]	Potency [11]	Potency [12]	outcome [13]	Potency [14]	Potency [15]	outcome [16]	Potency [17]	outcome [18]	Potency [19]	Potency (Aromatase (Homo sapiens))
CC(C)CCCCCCc1ccc(OCCOCCO)cc1	inactive	inactive			inactive	inactive	inactive	inactive	inactive	inactive		inactive	inactive	inactive	inactive	inactive	inactive	inactive	inactive	
CCCCNc1ccc(C(=O)OCCN(CC)CC)cc1	inactive	2.37 µM (active)	1.68 µM (active)	2.37 µM (active)	inactive				inactive				inactive	inactive		inactive	inactive	inactive		inactive
CC(=O)N[C@@H](CC(C)C)C(=O)O	inactive	inactive		inactive	inactive				inactive			inactive	inactive	inactive	inactive	inactive		inactive	inactive	inactive
CC[C@H]1CC[C@H](NCc2cc3c(cc2OC)[C@H]2C[C@H]2C(=O)N3C)[C@H](c2ccccc2)N1	inactive	6.86 µM (active)	4.86 µM (active)	4.86 µM (active)	inactive				68.6 µM (active)		24.3 µM (active)			inactive	inactive	inactive				68.6 µM (active)
NCCC(O)(P(=O)(O)O)P(=O)(O)O	inactive	inactive	inactive	inactive	inactive				inactive						inactive				inactive	inactive
Cc1cc2nc(N)sc2cc1C	inactive	61.7 µM (active)	55 µM (active)		inactive			inactive	inactive	inactive	inactive	inactive	inactive		inactive				inactive	inactive
CC(=O)N(CC(O)CN(C(C)=O)c1c(I)c(C(=O)NCC(O)CO)c(I)c(C(=O)NCC(O)CO)c1I)c1c(I)c(C(=O)NCC(O)CO)c(I)c(C(=O)NCC(O)CO)c1I (configuration not stated)	inactive	inactive	inactive	inactive					inactive			inactive	inactive	inactive	inactive	inactive	inactive	inactive	inactive	inactive
CCCNC(C)(C)COC(=O)c1ccccc1	inactive	inactive		inactive	inactive				inactive			inactive	inactive	inactive	inactive	inactive	inactive	inactive	inactive	inactive
O=CCCc1ccccc1	inactive	inactive		inactive	inactive				inactive		inactive		inactive						inactive	inactive
COc1cc(C)ccc1C(C)C	inactive	inactive	inactive		inactive				inactive		inactive	inactive	inactive	inactive	inactive	inactive	inactive	inactive		inactive
CCCCCCCCCC/C=C/C#N	inactive	inactive		inactive	inactive				inactive		inactive	inactive	inactive	inactive	inactive	inactive	inactive	inactive	inactive	inactive
CC1(C)S[C@@H]2[C@H](NC(=O)C(C(=O)O)c3ccccc3)C(=O)N2[C@H]1C(=O)O (some centres not stated)	inactive	inactive		inactive	inactive				inactive		inactive	inactive	inactive		inactive				inactive	inactive
CN(C)C(=O)NC1(c2ccccc2)CCN(CCC[C@]2(c3ccc(Cl)c(Cl)c3)CCCN(C(=O)c3ccccc3)C2)CC1	inactive	10.3 µM (active)	14.6 µM (active)	9.2 µM (active)					inactive		5.17 µM (active)	11.6 µM (active)		inactive	inactive	inactive	inactive	inactive		inactive
OCCN(CCO)CCN(CCO)CCO	inactive	inactive		inactive	inactive	inactive		inactive	inactive	inactive	inactive	inactive	inactive	inactive	inactive	inactive		inactive	inactive	inactive
CCCCC(CC)COC(=O)COc1cc(Cl)c(Cl)cc1Cl (configuration not stated)	inactive	inactive	inactive	inactive	inactive				inactive			inactive	inactive	inactive	inactive	inactive	inactive	inactive	inactive	inactive
Cc1ccc(C=O)s1	inactive	inactive	inactive	inactive	inactive				inactive			inactive	inactive		inactive				inactive	inactive
Cc1nc(-c2ccccn2)ncc1C(=O)Nn1cc(C)c2cc(F)ccc21	inactive	61.1 µM (active)	61.1 µM (active)	30.6 µM (active)		49 µM (active)	inactive	inactive	inactive		inactive	inactive	inactive	inactive	inactive	inactive			inactive	inactive
Cc1c(N)cccc1N	inactive	inactive		14 µM (active)	inactive				inactive		inactive	inactive	inactive		inactive				inactive	
CCCCN1C[C@H](O)[C@@H](O)[C@H](O)[C@H]1CO	inactive	inactive	inactive	inactive	inactive				inactive			inactive	inactive	inactive	inactive	inactive	inactive	inactive		inactive
